Results as given in PubChem BioAssay (NCI).
Compounds without any hit were thinned out: in the full panel of roughly 83,000, 20% have a hit.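 Compound tested at a single concentration for 48 hours in 96-well plates; a percent growth value below 10 was scored as active.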 Calls of active or inactive are those of the source.

Tests used:
Test in all cases: NCI-60 one-dose screen, 48 h (100 = growth as untreated, 0 = no growth, -100 = all killed)
Conditions in all cases: 10 µM unless noted
NCI-H23 lung = tested on: NCI-H23 lung
NCI-H226 lung = tested on: NCI-H226 lung
NCI-H322M lung = tested on: NCI-H322M lung
HOP-62 NSCLC = tested on: HOP-62 NSCLC
NCI-H460 lung = tested on: NCI-H460 lung
NCI-H522 lung = tested on: NCI-H522 lung
A549/ATCC NSCLC = tested on: A549/ATCC NSCLC
786-0 renal = tested on: 786-0 renal
COLO 205 colon = tested on: COLO 205 colon
DU-145 prostate = tested on: DU-145 prostate
K-562 leukemia = tested on: K-562 leukemia
MALME-3M melanoma = tested on: MALME-3M melanoma
MDA-MB-231 breast = tested on: MDA-MB-231 breast
RXF 393 renal = tested on: RXF 393 renal
SF-268 CNS = tested on: SF-268 CNS
SF-295 CNS = tested on: SF-295 CNS
SF-539 CNS = tested on: SF-539 CNS
UACC-257 melanoma = tested on: UACC-257 melanoma
HCT-15 colon = tested on: HCT-15 colon
M14 melanoma = tested on: M14 melanoma

Measured: growth

O=C(Nc1ccc(Nc2ccncc2)cc1)c1ccc(Nc2ccnc3ccc([N+](=O)[O-])cc23)cc1[N+](=O)[O-]
active: MALME-3M melanoma -49.8% | SF-268 CNS -11.6%
inactive: NCI-H23 lung 83% | NCI-H226 lung 103% | NCI-H322M lung 89.5% | HOP-62 NSCLC 127% | NCI-H460 lung 44.9% | NCI-H522 lung 43.2% | A549/ATCC NSCLC 35.2% | 786-0 renal 50.1% | COLO 205 colon 122% | DU-145 prostate 56.8% | K-562 leukemia 107% | MDA-MB-231 breast 94.9% | RXF 393 renal 35.9% | SF-295 CNS 19.4% | SF-539 CNS 53.3% | UACC-257 melanoma 70.9% | HCT-15 colon 86.7%

CCOC(=O)C1=C(COCCN)NC(C)=C(C(=O)OC)C1c1ccccc1Cl (stereo unspecified)
inactive: NCI-H23 lung 83.7% | NCI-H226 lung 91.9% | NCI-H322M lung 80.3% | HOP-62 NSCLC 89.7% | NCI-H460 lung 60.3% | NCI-H522 lung 73.3% | A549/ATCC NSCLC 71.8% | 786-0 renal 70.1% | DU-145 prostate 98.6% | K-562 leukemia 59.1% | MALME-3M melanoma 74% | MDA-MB-231 breast 17.4% | RXF 393 renal 50.9% | SF-268 CNS 87% | SF-295 CNS 96.2% | SF-539 CNS 92.9% | UACC-257 melanoma 59% | HCT-15 colon 64.6%
active: COLO 205 colon -51.9%

COC(=O)[C@]12CC[C@@H](C)[C@H](C)[C@@H]1C1=CC[C@@H]3[C@@]4(C)C[C@@H](OC(=O)c5ccco5)[C@H](O)[C@@](C)(CO)[C@@H]4[C@H](O)C[C@@]3(C)[C@]1(C)CC2
active: NCI-H23 lung -84.1% | NCI-H226 lung -53.4% | NCI-H322M lung -93.8% | HOP-62 NSCLC -88.3% | NCI-H460 lung -84.7% | NCI-H522 lung -83.3% | A549/ATCC NSCLC -92.7% | 786-0 renal -77.8% | COLO 205 colon -93.3% | DU-145 prostate -100% | K-562 leukemia -100% | MALME-3M melanoma -73.4% | MDA-MB-231 breast -65.7% | RXF 393 renal -79% | SF-268 CNS -79.6% | SF-295 CNS -98.3% | SF-539 CNS -90.1% | M14 melanoma -59.5% | HCT-15 colon -95.7%

N#Cc1cnc2cc(OC[C@H](O)CO)c(NC(=O)CC3CSSC3)cc2c1Nc1ccc(OCc2cccc(F)c2)c(Cl)c1
inactive: HCT-15 colon 27.3%
active: NCI-H23 lung -73.4% | NCI-H226 lung -62.3% | NCI-H322M lung -85.4% | HOP-62 NSCLC -60.8% | NCI-H460 lung -70.7% | NCI-H522 lung -68.3% | A549/ATCC NSCLC -69.3% | 786-0 renal -63.2% | COLO 205 colon -79.4% | DU-145 prostate -93.5% | K-562 leukemia -100% | MALME-3M melanoma -67% | MDA-MB-231 breast -54.9% | RXF 393 renal -86.1% | SF-268 CNS -56.3% | SF-295 CNS -82.1% | SF-539 CNS -85.8% | M14 melanoma -66.8%

CC(c1cc(Cl)ccc1O)c1cc(Cl)ccc1O
active: NCI-H522 lung -39.3%
inactive: NCI-H23 lung 17.9% | NCI-H226 lung 82.5% | NCI-H322M lung 80% | HOP-62 NSCLC 84.3% | NCI-H460 lung 15.7% | A549/ATCC NSCLC 29.3% | 786-0 renal 90% | COLO 205 colon 41.2% | DU-145 prostate 50.7% | K-562 leukemia 28.7% | MALME-3M melanoma 16.5% | MDA-MB-231 breast 43.8% | RXF 393 renal 49.6% | SF-268 CNS 35% | SF-295 CNS 45.9% | UACC-257 melanoma 33% | HCT-15 colon 29.7%

CCCc1cccc(CCC)c1O
inactive: NCI-H23 lung 100% | NCI-H226 lung 106% | NCI-H322M lung 124% | HOP-62 NSCLC 106% | NCI-H460 lung 106% | NCI-H522 lung 89.9% | A549/ATCC NSCLC 98.2% | 786-0 renal 110% | COLO 205 colon 116% | DU-145 prostate 120% | K-562 leukemia 104% | MALME-3M melanoma 131% | MDA-MB-231 breast 125% | RXF 393 renal 121% | SF-268 CNS 109% | SF-295 CNS 91.4% | SF-539 CNS 118% | UACC-257 melanoma 93.3% | HCT-15 colon 107%

Cc1cc(O)c2c(c1)C[C@H]1[C@@H]3CC[C@H]4CC(=O)CC[C@]4(C)[C@H]3CC(=O)[C@]21C
inactive: NCI-H23 lung 77.3% | NCI-H226 lung 94.6% | NCI-H322M lung 104% | HOP-62 NSCLC 123% | NCI-H460 lung 99.2% | NCI-H522 lung 73.9% | A549/ATCC NSCLC 77% | 786-0 renal 87.8% | COLO 205 colon 104% | DU-145 prostate 85.2% | K-562 leukemia 53.3% | MALME-3M melanoma 92.8% | MDA-MB-231 breast 86% | RXF 393 renal 94.1% | SF-268 CNS 87.6% | SF-539 CNS 73.3% | UACC-257 melanoma 100% | M14 melanoma 80.9% | HCT-15 colon 45.3%

Cc1cc(C)n2nc(SCC(=O)Nc3sc4c(c3C(N)=O)CCC4)nc2n1
inactive: NCI-H23 lung 101% | NCI-H226 lung 87.1% | NCI-H322M lung 99.7% | HOP-62 NSCLC 93.7% | NCI-H460 lung 116% | NCI-H522 lung 94% | A549/ATCC NSCLC 146% | 786-0 renal 96.4% | COLO 205 colon 118% | DU-145 prostate 101% | K-562 leukemia 119% | MALME-3M melanoma 106% | MDA-MB-231 breast 99.2% | RXF 393 renal 117% | SF-268 CNS 113% | SF-295 CNS 101% | SF-539 CNS 90.8% | M14 melanoma 102% | HCT-15 colon 108%
